The text below walks through data of PubChem BioAssay (NCATS).

Several values for one entry are separate records, joined by “and”; a condition that tells them apart may be missing. Identical values can stand only once. Inconclusive results are not listed. A number with no mark means an inactive call. Activity calls are given as the source filed them. Calls come from the whole dose curve; as a rule, active = well fitted inhibition curve with a large enough effect; inconclusive = small, poorly fitted or top-dose-only effect; inactive = flat fitted curve, though single readings scatter.
% is set by controls: 0 for no effect and ±100 for the full control effect; potency is the fitted concentration of half-maximal effect.

The test has as its system HEK293. Briefly: Cytotoxic Profiling of Annotated Libraries Using Quantitative High-Throughput Screening (AID 1296008). Note: nearly all actives have a fitted effect of over 60% in size. The following applies: Five cell lines viability, CellTiter-Glo ATP luminescence, 48-72 h; max response: hits give low values. In short, it runs like this:
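Compounds were pin-transferred onto cells and incubated 48 or 72 hr at 37 degree Celsius, 95% humidity. CellTiter-Glo was added, plates sat 10 min at room temperature, then ATP-coupled luminescence was imaged as the viability read-out.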
(In general: Cellular ATP, detected with luciferase, serves as a proxy for viable cell number.)
On to `CCCCCCCCCCCCCCCC[N+](C)(C)C`, for which the Potency is 5.96 µM (active). On the same count and under the same terms, the value for `C=C[C@@H]1CN2CCC1C[C@@H]2[C@@H](O)c1ccnc2ccccc12` (stereo not given in full) was 18.7 µM (active).

For `O=c1cccc2n1CC1CNC[C@H]2C1`, the max response was -2.71%. Still for that read-out and setting: the value for `CCC(=O)O[C@@H]1C=C2CCC3C(CCC4(C)C3CC[C@@H]4OC(=O)CC)C2CC1` (stereo not given in full) was 2.37%.

For `COc1ccc(N(C(=O)Oc2c(C)cccc2C)c2ccnc(Nc3ccc(N4CCN(C)CC4)cc3)n2)c(OC)c1`, the max response is 1.61% and -25.7%. As to `CCNC(=O)C[C@@H]1N=C(c2ccc(Cl)cc2)c2cc(OC)ccc2-n2c(C)nnc21`, the Potency was 5.17 µM (active).

Take `CC1(N2CCC(n3c([C@@H]4CCCNC4)nc4ccccc43)CC2)CCCCCCC1`: the Potency is 4.69 µM (active) and 7.31 µM (active). With `CC(C)NCC(O)c1ccc([N+](=O)[O-])cc1` (stereo not given), the max response was -8.6%. `C[C@@H]1CC[C@H]2[C@@H](C)C(=O)O[C@@H]3O[C@@]4(C)CC[C@H]1[C@]32OO4`: the Potency is 1.66 µM (active). Regarding `COc1ccc2c(c[n+](C)c3c4cc5c(cc4ccc23)OCO5)c1OC`, the Potency was 2.96 µM (active). `CN[C@@H](C)[C@H](O)c1ccccc1`: the call was inactive.

For `O=C1CCC[C@@H]2[C@H]3CCCN4CCC[C@@H](CN12)[C@@H]34`, the max response is -4.12%. Consider `Cc1c(C(=O)c2cccc3ccccc23)c2cccc3c2n1[C@H](CN1CCOCC1)CO3`, for which the Potency was 18.7 µM (active). In the case of `C=CC(=O)NCNC(=O)C=C`, the outcome was inactive. For `CC(C)(O)C(=O)Nc1ccc([N+](=O)[O-])c(C(F)(F)F)c1`, the max response was -21.8%.
